Results published in the supplement of paper PMC6555819.

System: PPARa:RXRa (NR concentration 270 nM, RXRa partner concentration 90 nM)
Assay: PBM binding z-score (relative to random genomic background probes); higher = stronger binding; sequences stand for … in GC…GCGATTGACAGCGTAGAATGAAGG
Description: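 Protein-binding microarray (Agilent 4x180K custom design, double-stranded 60-nt probes: 5' GC cap, 34-nt variable region, 24-nt constant primer region; full probe sequence given). Purified or IVT nuclear receptor:RXRα heterodimers (3:1 NR:RXRα, mostly 270:90 nM) or homodimers were incubated for 1 h in PBS with 2% milk and no ligand, then detected with Alexa488 antibodies. Fluorescence from o1-orientation probes (~5 replicates averaged) was converted to z-scores against 500 random hg19 background probes. Variable regions are seed direct-repeat (DR0–DR5) sites, all their single-nucleotide variants and half-site ablations.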

With CCTAGTTGTTCAGGAGGTCACACACCGGATATGA as the sequence, how does the PBM binding z-score read?
Its PBM binding z-score is 4.17.

ATATGTAGGTTATCTGGGGTCATTCAGACTAGGC was tested. Which PBM binding z-score did it give?
The PBM binding z-score was 5.4.

For CCGAGGAGGTTACGAGGGGGCATTCAGTGCGAAT, which PBM binding z-score is on record?
The PBM binding z-score was 4.29.

How did the PBM binding z-score turn out when CGTCCAAGGTCATAGGGGGTCAGTGAAGACAGAT was run?
Its PBM binding z-score is 6.34.

For ATATGTAGGTTACATCCGGGTCATCCAGGCTATG, which PBM binding z-score is on record?
Its PBM binding z-score is 4.41.

For TCTATTAGTTGATTAGGGCAACCGAAACAGCGGA, which PBM binding z-score is on record?
Its PBM binding z-score is 1.05.

Which PBM binding z-score does the source give for CGTCCAAGGTCATTGGAGGTCAGTGAAGACAGAT here?
Its PBM binding z-score is 5.85.

CTCGAAAGGTCGTGCTCAGATGAGTATACCAAAC was tested. Which PBM binding z-score did it give?
Its PBM binding z-score is 4.71.

CCTACTGGTCCAAGGTCATTGATCAGTCAAAGCA was tested. Which PBM binding z-score did it give?
The PBM binding z-score was 3.59.

For CCAGACAGGTGAGAAGGTAACTCAGCCTCGATTA, which PBM binding z-score is on record?
Its PBM binding z-score is 0.833.

With CAAACGAGGTCAAAGGTCAAAGTCGAGCCAACCA as the sequence, how does the PBM binding z-score read?
Its PBM binding z-score is 7.69.

TACCCTAGGTCATTCAGGGGCCAGTATAGAAAGC was tested. Which PBM binding z-score did it give?
Its PBM binding z-score is 3.81.

AGAATGAGGTTAAACGTAGATCAGGGAAGAAAGT was tested. Which PBM binding z-score did it give?
The PBM binding z-score was 4.4.

For CGCACTAGGTCATCCAGGACAGTGAATACATTGA, which PBM binding z-score is on record?
The PBM binding z-score was 4.49.

Which PBM binding z-score does the source give for CGAACTAGGTCAAGGCCAGTGAATCTCCGCACGC here?
Its PBM binding z-score is 5.04.

How did the PBM binding z-score turn out when CGAACTAGGTCAAAGGACATTGAAAGGCGACGTA was run?
Its PBM binding z-score is 6.03.

How did the PBM binding z-score turn out when CAAACCAGGTCACAGAGGTCAAAGTCCGTGCGTA was run?
The PBM binding z-score was 6.49.

How did the PBM binding z-score turn out when GCTGCGAGGTCAACTGATGGTCAGCTAAAGCTCG was run?
Its PBM binding z-score is 6.02.

TACCCTAGGTCATTGGGCCAGTATAGTACGCATC was tested. Which PBM binding z-score did it give?
The PBM binding z-score was 4.06.

For CGAACTAGGTCGTCCAGGACAGTGAATACATTGA, which PBM binding z-score is on record?
The PBM binding z-score was 2.09.

With CCTACTCGGCCAAAAAGGTCATTGATGCCGATAA as the sequence, how does the PBM binding z-score read?
Its PBM binding z-score is 4.87.

Which PBM binding z-score does the source give for TCTCGGAGGACACTAAAGGTCAGAGCTCGACATC here?
The PBM binding z-score was 3.42.

How did the PBM binding z-score turn out when CGTCCAAAGTCAAAGGTCAGTGAAGAGATGACGG was run?
The PBM binding z-score was 5.06.

How did the PBM binding z-score turn out when CAAACTAGGTCACAGTGGTCAAAGTCCGTGCGTA was run?
Its PBM binding z-score is 5.

Which PBM binding z-score does the source give for GCTAGTTGGTCAGTAAAATGTCACACACCGGTCG here?
The PBM binding z-score was -0.0403.

With GGAACGAGGGCAAAGTTCATAGCATCTGTCGACG as the sequence, how does the PBM binding z-score read?
Its PBM binding z-score is 6.24.

With CCTAGTGGGCCAAGGTCATTGATCAGTCAAAGCA as the sequence, how does the PBM binding z-score read?
Its PBM binding z-score is 3.87.

For CCTAGCAGGCCAATCTAGGTCACTCAAGGCTTGA, which PBM binding z-score is on record?
The PBM binding z-score was 3.15.

Which PBM binding z-score does the source give for TCTAGTTGGTCTAAGGTCACACACTCGAAATGCG here?
The PBM binding z-score was 4.7.

AGAATGAGGTTAAGTTCAGGGAAACAGAATACAT was tested. Which PBM binding z-score did it give?
Its PBM binding z-score is 4.63.

How did the PBM binding z-score turn out when CCTACTGGGCCACTAAAGGTCATTGATTCAGTGA was run?
The PBM binding z-score was 4.62.

How did the PBM binding z-score turn out when CAAACTAGGTCAAGGTCTAAGTCGGTTTGTGCCA was run?
Its PBM binding z-score is 4.92.

How did the PBM binding z-score turn out when CCGAGTAGGTTACGAGGGGTCATTCAGTGCGAAT was run?
The PBM binding z-score was 5.09.

With CAAACTAGGTCACTAAAGGTCAAAGTCGAATGAC as the sequence, how does the PBM binding z-score read?
Its PBM binding z-score is 6.51.

ACTAGTTGGTCAGCTGAGGTCACACCCAATTCGG was tested. Which PBM binding z-score did it give?
Its PBM binding z-score is 3.46.

How did the PBM binding z-score turn out when CCTTACGGGTTACTCCAGGTTATAGCATCGGAGT was run?
The PBM binding z-score was 1.45.

CGAACAAGGTCACCAGGACAGTGAAGAGGTTGGA was tested. Which PBM binding z-score did it give?
The PBM binding z-score was 6.12.

With CGTCTAAGGTCATAGGAGGTCAGTGAAGACAGAT as the sequence, how does the PBM binding z-score read?
Its PBM binding z-score is 6.24.

Which PBM binding z-score does the source give for CGTCCAAGGTCACGGTCAGTGAAAGAGACTCGAA here?
The PBM binding z-score was 6.27.

With TAGCCTAGGTTATGGGCCAGTATACCACGCGAAC as the sequence, how does the PBM binding z-score read?
The PBM binding z-score was 0.542.
